Measured values: publication PMC5700166
Residue numbers refer to the chain shown, from its start.

How the values were obtained:
Test in all cases: protein-binding microarray (PBM); PBM: ~300 nM protein, 6 mM HEPES pH 7.8, 80 mM KCl, 0.5 mM EDTA, 0.5 mM EGTA, 6% glycerol, 35 ng/ul poly-dIdC, 1% milk, 1 h, room temperature; Ap Aiptasia and Nv Nematostella (sea anemones) / Co Capsaspora / Aq Amphimedon (sponge) / Dm Drosophila / Hu human; RHD is the Rel homology domain; high values mean tight binding
Details in all cases: dsDNA, one strand shown
GST-Ap-NF-kB RHD = molecular target: T1, GST-Ap-NF-kB RHD (Exaiptasia pallida (Aiptasia), UniProt A0A913YAJ5 2-422)
T1 sequence: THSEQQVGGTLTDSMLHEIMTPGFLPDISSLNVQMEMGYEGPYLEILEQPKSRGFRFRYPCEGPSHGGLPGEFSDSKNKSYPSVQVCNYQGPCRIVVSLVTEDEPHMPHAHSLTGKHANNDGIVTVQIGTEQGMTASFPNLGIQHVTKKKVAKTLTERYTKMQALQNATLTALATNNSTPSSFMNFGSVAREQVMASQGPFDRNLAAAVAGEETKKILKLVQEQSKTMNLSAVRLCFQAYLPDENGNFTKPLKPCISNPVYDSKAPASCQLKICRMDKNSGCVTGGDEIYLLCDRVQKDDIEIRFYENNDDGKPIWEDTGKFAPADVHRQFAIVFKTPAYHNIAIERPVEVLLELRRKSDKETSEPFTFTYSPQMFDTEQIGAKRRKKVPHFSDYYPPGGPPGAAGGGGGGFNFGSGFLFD

[1] = molecular target: T2, GST-Nv-NF-kB (Cys allele) (Nematostella vectensis, UniProt E5G601 2-411)
T2 sequence: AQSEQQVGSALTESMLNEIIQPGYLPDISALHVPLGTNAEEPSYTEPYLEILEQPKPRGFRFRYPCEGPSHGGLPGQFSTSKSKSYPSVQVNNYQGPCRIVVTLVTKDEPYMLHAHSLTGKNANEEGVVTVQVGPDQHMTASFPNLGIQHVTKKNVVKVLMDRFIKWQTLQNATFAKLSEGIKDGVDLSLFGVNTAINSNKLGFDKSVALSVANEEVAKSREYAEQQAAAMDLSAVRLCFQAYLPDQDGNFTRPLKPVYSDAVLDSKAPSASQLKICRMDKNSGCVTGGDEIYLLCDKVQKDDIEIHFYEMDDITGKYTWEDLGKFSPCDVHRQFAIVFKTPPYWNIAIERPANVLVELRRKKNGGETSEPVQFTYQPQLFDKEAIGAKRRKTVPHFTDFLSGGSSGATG

[2] = molecular target: T3, GST-Nv-NF-kB (Ser allele) (Nematostella vectensis, UniProt A7UNT2 2-411)
T3 sequence: T2 sequence with Q21R, C66S, S207N, E215Q, V217A, E225K, A268E, D399E

GST-Co-NF-kB = molecular target: T4, GST-Co-NF-kB (Capsaspora owczarzaki, UniProt F1ARL5 200-546)
T4 sequence: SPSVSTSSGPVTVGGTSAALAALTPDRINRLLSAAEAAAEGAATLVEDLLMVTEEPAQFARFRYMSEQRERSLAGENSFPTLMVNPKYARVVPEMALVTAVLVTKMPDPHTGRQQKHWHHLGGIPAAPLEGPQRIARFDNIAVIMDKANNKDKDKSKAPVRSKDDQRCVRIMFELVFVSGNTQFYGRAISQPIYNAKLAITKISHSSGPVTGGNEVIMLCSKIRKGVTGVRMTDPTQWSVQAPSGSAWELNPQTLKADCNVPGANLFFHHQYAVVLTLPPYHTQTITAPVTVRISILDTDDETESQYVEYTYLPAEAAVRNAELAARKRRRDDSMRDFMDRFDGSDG

GST-Dm-Relish = molecular target: T5, GST-Dm-Relish (Drosophila melanogaster, UniProt Q94527 99-473)
T5 sequence: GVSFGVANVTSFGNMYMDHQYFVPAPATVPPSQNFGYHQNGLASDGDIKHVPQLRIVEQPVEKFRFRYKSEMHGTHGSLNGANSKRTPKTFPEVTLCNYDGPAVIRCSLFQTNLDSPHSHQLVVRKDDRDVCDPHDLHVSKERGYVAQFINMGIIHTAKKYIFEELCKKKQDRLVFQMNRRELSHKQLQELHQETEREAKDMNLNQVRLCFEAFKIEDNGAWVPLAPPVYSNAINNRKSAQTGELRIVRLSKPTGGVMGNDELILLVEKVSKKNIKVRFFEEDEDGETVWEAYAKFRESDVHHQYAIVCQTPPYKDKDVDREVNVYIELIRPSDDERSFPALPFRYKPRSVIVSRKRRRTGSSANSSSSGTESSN

GST-Aq-NF-kB = molecular target: T6, GST-Aq-NF-kB (Amphimedon queenslandica, UniProt A9Y5G7 2-389)
T6 sequence: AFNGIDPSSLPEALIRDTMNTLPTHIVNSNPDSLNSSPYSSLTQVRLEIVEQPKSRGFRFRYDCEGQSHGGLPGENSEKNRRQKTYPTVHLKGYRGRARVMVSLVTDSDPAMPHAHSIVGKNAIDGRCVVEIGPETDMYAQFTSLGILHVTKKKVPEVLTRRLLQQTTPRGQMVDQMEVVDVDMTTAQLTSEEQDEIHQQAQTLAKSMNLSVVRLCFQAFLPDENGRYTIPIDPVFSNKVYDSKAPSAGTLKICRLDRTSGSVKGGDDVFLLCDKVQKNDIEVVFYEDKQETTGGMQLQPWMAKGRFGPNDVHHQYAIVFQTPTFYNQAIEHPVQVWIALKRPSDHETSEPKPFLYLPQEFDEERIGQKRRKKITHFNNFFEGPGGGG

GST-Hu-p50 = GST-Hu-p50 (Homo sapiens, UniProt P19838 7-356)
Chain of GST-Hu-p50 (P19838 7-356): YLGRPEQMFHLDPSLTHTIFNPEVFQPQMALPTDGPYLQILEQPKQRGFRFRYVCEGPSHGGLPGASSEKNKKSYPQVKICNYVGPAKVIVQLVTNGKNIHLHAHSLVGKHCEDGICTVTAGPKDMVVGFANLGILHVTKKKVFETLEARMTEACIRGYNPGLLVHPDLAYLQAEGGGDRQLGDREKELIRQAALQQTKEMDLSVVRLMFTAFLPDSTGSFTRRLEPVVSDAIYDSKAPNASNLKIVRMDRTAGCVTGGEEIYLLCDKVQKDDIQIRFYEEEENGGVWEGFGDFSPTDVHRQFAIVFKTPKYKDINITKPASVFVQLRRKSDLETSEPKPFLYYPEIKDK

| Sequence | binding signal (GST-Ap-NF-kB RHD) [z-score] | binding signal [1] [z-score] | binding signal [2] [z-score] | binding signal (GST-Co-NF-kB) [z-score] | binding signal (GST-Dm-Relish) [z-score] | binding signal (GST-Aq-NF-kB) [z-score] | binding signal (GST-Hu-p50) [z-score] |
| --- | --- | --- | --- | --- | --- | --- | --- |
| CCGATTAACATCACAAACCCCCCTGATGTTAATCGGGTCTTGATTCGCTTGACGCTGCTG | 6.66 | 4.96 | 6.4 | 3.99 | 7.41 | 5.34 | 6.08 |
| CCGATTAACATCAAGAAAGTCCCTGATGTTAATCGGGTCTTGATTCGCTTGACGCTGCTG | 7.56 | 8.86 | 8.7 | 1.38 | 7.13 | 6.74 | 6.05 |
| CCGATTAACATCACCATTTCCCCTGATGTTAATCGGGTCTTGATTCGCTTGACGCTGCTG | 5.75 | 6.95 | 9.62 | 6.17 | 2.11 | 4.32 | 5.3 |
| CCGATTAACATCAGGGACTACCCTGATGTTAATCGGGTCTTGATTCGCTTGACGCTGCTG | 6.16 | 5.24 | 4.07 | 1.8 | 7.1 | 7.57 | 4.13 |
| CCGATTAACATCAGGGAAATTTATGATGTTAATCGGGTCTTGATTCGCTTGACGCTGCTG | 5.86 | 8.28 | 7.67 | 5.84 | 4.1 | 7.49 | 5.55 |
| CCGATTAACATCAAGAATCCCCCTGATGTTAATCGGGTCTTGATTCGCTTGACGCTGCTG | 9.83 | 9.82 | 10.5 | 6.36 | 9.1 | 7.61 | 7.83 |
| CCGATTAACATCAAGATTCCCCCTGATGTTAATCGGGTCTTGATTCGCTTGACGCTGCTG | 8.66 | 9.42 | 10.6 | 9.18 | 7.1 | 7.31 | 7.32 |
| CCGATTAACATCAGGGGATAACCTGATGTTAATCGGGTCTTGATTCGCTTGACGCTGCTG | 6.14 | 6.28 | 6.92 | 3.7 | 7.51 | 7.32 | 4.93 |
| CCGATTAACATCAATAATTTCCCTGATGTTAATCGGGTCTTGATTCGCTTGACGCTGCTG | 4.38 | 6.39 | 7.05 | 4.82 | 3.45 | 5.17 | 5 |
| CCGATTAACATCAAAACGTCCCCTGATGTTAATCGGGTCTTGATTCGCTTGACGCTGCTG | 6.23 | 6.41 | 6.45 | 5.34 | 5.03 | 6.19 | 5.59 |
| CCGATTAACATCAAAATTCCCCCTGATGTTAATCGGGTCTTGATTCGCTTGACGCTGCTG | 10.1 | 11.6 | 13.3 | 11.3 | 9.16 | 9.32 | 8.09 |
| CCGATTAACATCACAGTCCCCCCTGATGTTAATCGGGTCTTGATTCGCTTGACGCTGCTG | 5.98 | 5.07 | 5.18 | 5.62 | 4.6 | 4.63 | 4.33 |
